Hit rate of the full screen: of about 17,000 compounds, about 1,100 (6.5%) were called active.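 Rule for the calls: active = z-score of -3 or lower, meaning strong loss of probe binding signal; inactive = the rest.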 The entries come from a sample that favours actives as a whole.
biological target: Insulin-degrading enzyme (Homo sapiens) (UniProt P14735); assay: displacers of FL-6b probe from IDE – biochemical, fluorescence anisotropy, probe displacement, primary screen (AID 1259349); settings: purified IDE, FL-6b probe fluorescence polarization; at 20 µM; active compounds read low;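 note: His-tagged human IDE residues 42-1019 made in E. coli with 30 nM FL-6b probe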
Sequence (P14735 42-1019 limits assumed): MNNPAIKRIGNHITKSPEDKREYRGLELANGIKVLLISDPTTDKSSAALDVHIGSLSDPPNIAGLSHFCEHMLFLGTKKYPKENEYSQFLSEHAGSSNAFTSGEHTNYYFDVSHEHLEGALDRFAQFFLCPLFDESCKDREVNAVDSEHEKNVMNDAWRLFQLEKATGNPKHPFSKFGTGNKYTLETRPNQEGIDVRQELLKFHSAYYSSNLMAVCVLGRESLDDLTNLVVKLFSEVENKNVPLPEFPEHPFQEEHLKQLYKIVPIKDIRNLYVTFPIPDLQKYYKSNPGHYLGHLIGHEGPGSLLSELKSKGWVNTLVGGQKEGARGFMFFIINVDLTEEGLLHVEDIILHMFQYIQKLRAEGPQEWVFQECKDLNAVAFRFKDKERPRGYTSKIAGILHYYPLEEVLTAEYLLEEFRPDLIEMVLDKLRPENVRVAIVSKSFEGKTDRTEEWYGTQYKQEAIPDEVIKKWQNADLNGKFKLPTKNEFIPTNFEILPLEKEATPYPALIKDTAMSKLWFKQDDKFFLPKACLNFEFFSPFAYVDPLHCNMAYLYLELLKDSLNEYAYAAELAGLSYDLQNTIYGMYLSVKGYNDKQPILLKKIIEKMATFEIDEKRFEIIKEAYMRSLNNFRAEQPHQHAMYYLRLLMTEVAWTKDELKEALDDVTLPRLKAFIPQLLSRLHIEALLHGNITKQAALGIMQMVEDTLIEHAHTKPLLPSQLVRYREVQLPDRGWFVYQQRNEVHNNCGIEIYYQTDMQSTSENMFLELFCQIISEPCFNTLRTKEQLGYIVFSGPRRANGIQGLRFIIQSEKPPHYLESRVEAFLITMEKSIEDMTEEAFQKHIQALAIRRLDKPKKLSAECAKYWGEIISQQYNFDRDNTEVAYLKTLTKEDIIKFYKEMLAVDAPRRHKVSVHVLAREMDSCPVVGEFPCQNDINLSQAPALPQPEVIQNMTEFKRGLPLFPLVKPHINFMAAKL

z-score, inactive:
O=C(c1cnccn1)N1CC(=O)N2[C@H](C1)[C@@H](c1ccc(C3=CCCCC3)cc1)[C@@H]2CO 0.336
OC[C@H]1[C@@H](c2ccc(-c3ccccc3F)cc2)[C@@H]2CN(Cc3ccncc3)CCCCN12 -0.42
COc1ccc2c3c(n(C)c2c1)[C@@H](CO)N(Cc1ccccc1F)CC31CCN(C(=O)C2CCOCC2)CC1 -2.72
CCS(=O)(=O)N1[C@H](C#N)[C@H](c2ccc(-c3cccc(F)c3)cc2)[C@@H]1CO 0.519
N#C[C@H]1[C@H](c2ccccc2)[C@@H](CO)N1C(=O)c1cccnc1 1.75
O=C(c1cccc(F)c1)N1CCCCN2[C@H](CO)[C@H](c3ccc(C#CC4(O)CCCC4)cc3)[C@H]2C1 0.958
O=C(C1CCCCC1)N1CC(=O)N2[C@H](CO)[C@H](c3ccc(-c4ccccc4F)cc3)[C@H]2C1 -2.1
COCC(=O)N1CC2(C1)CN(Cc1ccccc1F)[C@@H](CO)c1[nH]c3cc(OC)ccc3c12 -1.64
CCC(=O)N1[C@@H](CO)[C@H](c2ccc(-c3cccc(F)c3)cc2)[C@@H]1CNC(C)=O 2.2
COc1ccc(-c2ccc([C@H]3[C@H]4CN(C(=O)c5ccc6c(c5)OCO6)CCCCN4[C@H]3CO)cc2)cc1 0.126
O=C(c1cccnc1)N1CC(=O)N2[C@H](CO)[C@H](c3ccc(-c4cccnc4)cc3)[C@@H]2C1 1.98
COc1ccc2c3c([nH]c2c1)[C@@H](CO)N(Cc1ccncc1)CC31CN(C(=O)CN(C)C)C1 -0.567
CCCC#Cc1ccc([C@@H]2[C@@H](CO)N3C(=O)CN(C(=O)c4ccncc4)C[C@@H]23)cc1 1.2
C[C@@H]1CN([C@H](C)CO)C(=O)c2c(c3ccccc3n2C)-c2ccccc2CO[C@H]1CN(C)C(=O)[C@@H](Cc1ccccc1)N(C)C -1.45
O=C(c1cccc(F)c1)N1CCCCN2[C@@H](CO)[C@H](c3ccc(-c4cncnc4)cc3)[C@@H]2C1 1.94
CN(C)CC(=O)N1CC2(C1)[C@H](c1ccccc1)[C@H](CO)N2C(=O)C1CC1 -1.06
COCC#Cc1ccc([C@@H]2[C@H]3CN(C(=O)C4CCOCC4)CC(=O)N3[C@H]2CO)cc1 2.55
O=C(C1CCCC1)N1CC(=O)N2[C@H](CO)[C@H](c3ccc(Br)cc3)[C@H]2C1 3.78
Cn1cnc(S(=O)(=O)N2CCCCN3[C@H](CO)[C@@H](c4ccc(-c5ccc(F)cc5)cc4)[C@@H]3C2)c1 3.91
COc1ccc(-c2ccc3c(c2)[C@@H]2[C@@H](CCN2C(=O)c2cccc(F)c2)[C@H](CO)N3)cc1 1.25
C[C@@H](NC(=O)C[C@H]1CC[C@H]2[C@H](COc3ccc(NS(=O)(=O)c4ccc(Cl)cc4)cc3C(=O)N2C)O1)c1ccccc1 0.297
O=C1NCCCOCc2cn(nn2)CC[C@@H]1Cc1ccc(-c2ccccc2)cc1 -0.0302
CCCNC(=O)N1[C@H](CO)[C@@H](c2ccc(-c3ccc(C(=O)N(C)C)cc3)cc2)[C@@H]1C#N -1.53
O=S(=O)(Cc1ccccc1)N1CCCCN2[C@@H](CO)[C@H](c3ccc(-c4ccccc4)cc3)[C@@H]2C1 2.58
CCCC#Cc1ccc([C@H]2[C@@H](CO)N3C(=O)CN(C(=O)c4ccncc4)C[C@H]23)cc1 0.281
CCCC#Cc1ccc([C@H]2[C@H](CO)N3CCCCN(C(=O)c4ccc5c(c4)OCO5)C[C@@H]23)cc1 1.25
CC(C)CC#Cc1ccc([C@H]2[C@H]3CN(C(=O)CN4CCOCC4)CC(=O)N3[C@H]2CO)cc1 4.32
COc1cccc(C(=O)Nc2ccc3c(c2)C(=O)N(C)[C@H]2CC[C@H](CC(=O)N[C@@H](C)c4ccccc4)O[C@H]2CO3)c1 -1.12
O=C(C1CCC1)N1CCCCN2[C@H](CO)[C@H](c3ccc(-c4ccncc4)cc3)[C@@H]2C1 -0.182
O=C(Nc1cccc(F)c1)N1CC(=O)N2[C@H](C1)[C@H](c1ccc(-c3ccccc3F)cc1)[C@@H]2CO 0.741
COc1ccccc1NC(=O)N1CC(=O)N2[C@H](CO)[C@@H](c3ccc(C#Cc4ccc(F)cc4)cc3)[C@H]2C1 3.22
COc1ccc(NC(=O)N2CC(=O)N3[C@H](CO)[C@@H](c4ccc(C#CCC5CCCC5)cc4)[C@H]3C2)cc1 2.81

z-score, active:
COCC(=O)N1[C@H](CO)[C@@H](c2ccc(C#Cc3ccccc3F)cc2)[C@@H]1C#N -3.16
COc1cccc(-c2ccc([C@H]3[C@H]4CN(C(=O)NC(C)C)CC(=O)N4[C@H]3CO)cc2)c1 -10.1
OC[C@H]1[C@H](c2ccc(-c3cccnc3)cc2)[C@H]2CN(Cc3ccccn3)CCCCN21 -3.14
OC[C@H]1[C@H](c2ccc(-c3ccccc3F)cc2)[C@H]2CN(Cc3cncnc3)CCCCN21 -3.23
OC[C@@H]1[C@H](c2ccc(C#Cc3ccccc3)cc2)[C@@H]2CN(Cc3cncnc3)CCCCN12 -3.14
CCCC#Cc1ccc([C@@H]2[C@H](CO)N3CCCCN(S(=O)(=O)c4ccccc4F)C[C@@H]23)cc1 -4.86
CCC(=O)N1CCCCN2[C@H](C1)[C@@H](c1ccc(/C=C/c3ccccc3)cc1)[C@@H]2CO -7.21
Cc1ccccc1-c1ccc([C@H]2[C@@H](CO)N3C(=O)CN(C(=O)c4cccnc4)C[C@@H]23)cc1 -8.42
O=C(c1cnccn1)N1CC(=O)N2[C@H](C1)[C@H](c1ccc(/C=C/c3ccccc3)cc1)[C@@H]2CO -7.53
COc1ccccc1C#Cc1ccc([C@@H]2[C@@H](CO)N(C(=O)C3CC3)[C@H]2C#N)cc1 -8.33
